Measured values reported in PubChem BioAssay AID504329 (Southern Research Specialized Biocontainment Screening …, 2011).
Screen size: about 340,000 compounds; about 1,000 (0.29%) were called active. The list is a sample of the results. Results with a measured potency or affinity are listed apart. A number with no mark means an inactive call. Cut-off read from the data, not from the text of the source: inconclusive = inhibition above about 27% without an active follow-up result; inactive = below that.

test: NS1A inhibition, H1N1 influenza, cell based functional assay (AID 504329); details: percent inhibition, at 12.5 µM, hits give high values

Row | SMILES | inhibition [%]
1 | COc1ccc(-c2cc(C#N)nc(NN)n2)cc1 | 4.09
2 | N/C(CSc1ccccn1)=N\OCc1c(Cl)cccc1Cl | -0.92
3 | Cc1ccc(CNC(=O)CSc2ccc(-c3ccco3)nn2)cc1 | 0.95
4 | CCC(=O)Nc1cc(-c2nn(CC(=O)N3CCCCC3)c(=O)c3ccccc23)ccc1N1CCOCC1 | -7.33
5 | C=CC[C@H]1C=C[C@@H](C(C(=O)OC)C(=O)OC)CN1C(C)=O | -4.78
6 | COCCOC(=O)c1c(NC(=O)COC(=O)Cc2cccc(OC)c2)sc(C(N)=O)c1C | 6.16
7 | C/C(=N\NC(=O)c1cc2ccccc2cc1O)c1cccs1 | -6
8 | C/C(=N/NC(=O)c1cc2ccccc2cc1O)c1ccco1 | -9.07
9 | O=C(N/N=C/c1ccccn1)c1cc(Br)ccc1O | -2.68
10 | C/C(=N\NC(=O)c1cc(Br)ccc1O)c1cccs1 | 0.04
11 | CN1CCc2cc3c(c4c2C1CC41CCC(=NO)CC1)OCO3 (stereo unspecified) | 4.88
12 | C=CCOC(=O)C1=C[C@H](C2CC2)[C@@H](CCCO)[C@H](OCC)O1 | -9.11
13 | CC(C)/C=C/C(=O)N1CCCC(N2CCN(c3ccccc3F)CC2)C1 (stereo unspecified) | -4.31
14 | Cc1nnc2sc(SCc3ccccc3Cl)nn2c1=O | -4.7
15 | COc1ccc(OC)c(NC(=O)CSc2nn3c(=O)c(C)nnc3s2)c1 | 12.7
16 | COc1ccccc1NC(=O)CSc1nnc(C)s1 | 4.51

Row | SMILES | inhibition [%]
17 | Cc1ccccc1CSc1nn2c(=O)c(C)nnc2s1 | -4.51
18 | O=C(/C=N/O)NCc1ccncc1 | -2.91
19 | O=C(CC(NS(=O)(=O)c1ccc(Cl)cc1)c1ccco1)NCc1ccco1 (stereo unspecified) | -0.25
20 | Cc1ccccc1NC(=S)N(Cc1cccnc1)Cc1ccco1 | 17
21 | Cc1cc(C(=O)NCCCOC(C)C)c2ccccc2n1 | 5.34
22 | COc1ccc(-c2csc(NC(=O)CCCc3nc4ccccc4c(=O)[nH]3)n2)cc1OC | 0.34
23 | N#Cc1ccc(CSc2nnc3[nH]c(=O)cc(N)n23)cc1 | -7.19
24 | O=C(COc1ncnc2ccccc12)NC1CCCCC1 | 9.63
25 | COc1ccc(CC(=O)NC(C)c2nnc(SCC(=O)Nc3cc(C)ccc3OC)n2C)cc1 (stereo unspecified) | -9.49
26 | Cc1csc(N/N=C/c2ccccn2)n1 | 7.11
27 | Cc1cccc(/C=N/Nc2nncc3ccccc23)c1 | 3.05
28 | C(=N\Nc1nc2ccccc2[nH]1)/c1ccccn1 | 17.1
29 | C(=N\Nc1nncc2ccccc12)/c1ccccc1 | -20.6
30 | O=c1cnnc(N/N=C/c2ccccn2)[nH]1 | 20.5
31 | O=C(N/N=C/c1ccccn1)c1ccc(N/N=C/c2ccccn2)cc1 | 1.09
